According to PubChem BioAssay:
Active and inactive are the calls of the source.

Tests used:
[1] = binders of probe aFSTL3 on microarray, primary screen, stem cell growth factor project, biochemical, small-molecule microarray, fluorescence 635/667 (AID 1064); details: higher = more signal;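 further: measures binding of the biotinylated anti-FSTL3 antibody to printed compounds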
[2] = binders from COS7 lysate, DM2A8 probe, primary screen, torsin A project, cell lysate, small-molecule microarray, fluorescence 635/667 (AID 1065); details: higher = more signal, COS7 lysate expressing mutant human TOR1A
[3] = binders of probe aFGF2 on microarray, primary screen, stem cell growth factor project, biochemical, small-molecule microarray, fluorescence 635/667 (AID 1067); details: higher = more signal;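 further: measures binding of biotinylated aFGF2 protein to printed compounds on slides; z-score merges feature fluorescence and signal-to-noise across triplicate slides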
[4] = binders of probe aFGF10 on microarray, primary screen, stem cell growth factor project, biochemical, small-molecule microarray, fluorescence 635/667 (AID 1071); details: higher = more signal;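 further: score merges 667 nm spot intensity and signal to noise from triplicate slides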
[5] = molecular target: Neurogenic locus notch homolog protein 2 (Homo sapiens) (UniProt Q04721); test: Notch2 binders on small-molecule microarrays, primary screen, biochemical, small-molecule microarray, 635 nm fluorescence, stem cell growth factors (AID 1073); details: Notch2 binding, higher = more signal
[6] = molecular target: Pro-neuregulin-1, membrane-bound isoform (Homo sapiens) (UniProt Q02297); test: NRG1 binders on small-molecule microarrays, primary screen, psychiatric disease protein project, biochemical, small-molecule microarray, fluorescence 635/667 (AID 1075); details: NRG1 binding, 635 nm fluorescence, higher = more signal;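 further: score combines 667 nm spot fluorescence with signal to noise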
[7] = tested on: Neuregulin-1 EGF-like domain; test: binders of neuregulin-1 EGF-like domain, primary screen, biochemical, small-molecule microarray, 635 nm fluorescence (AID 1081); details: small-molecule microarray binding, higher = more signal;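 further: binding of the protein to compounds printed on small-molecule microarray slides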
[8] = FRG1 promoter luciferase signal modulators, primary screen, FRG1 inhibition for FSHD, cell-based, C2C12 myotubes, firefly/Renilla luciferase, luminescence (AID 1084); details: higher = more signal, called active from +8 up or from −8 down
[9] = binders of probe aFST on microarray, primary screen, stem cell growth factor project, biochemical, small-molecule microarray, fluorescence 635/667 (AID 1086); details: higher = more signal;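 further: score merges 667 nm fluorescence with signal-to-noise of each printed compound spot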
[10] = binders of probe aHhip on microarray, primary screen, stem cell growth factor project, biochemical, small-molecule microarray, fluorescence 635/667 (AID 1087); details: higher = more signal;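 further: score merges spot fluorescence at 667nm with spot signal to noise ratio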
[11] = tested on: PRMT1 (protein arginine N-methyltransferase 1); test: PRMT1 binders on small-molecule microarrays, primary screen, biochemical, small-molecule microarray, 635 nm fluorescence (AID 1088); details: small-molecule microarray binding, higher = more signal;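 further: binding of Prmt1 protein to compounds spotted on small-molecule microarray slides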
[12] = yeast growth modulation, basal conditions, primary screen, YJM789 clinical isolate, OD600, 24 h (AID 1089);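 further: growth of clinical yeast isolate S. cerevisiae YJM 789 seeded 1000 cells per well; test concentration not given here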; details: S. cerevisiae YJM789 growth, higher = more signal, called active from +8 up or from −8 down
[13] = fission yeast growth modulation, primary screen, strain 972, OD600, 24 h, no modulator (AID 1090);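 further: basal condition with compound alone and no growth modifier present; test concentration not given here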; details: S. pombe 972 growth, higher = more signal, called active from +8 up or from −8 down
[14] = S. cerevisiae growth modulation with rapamycin, primary screen, strain BY4716, OD600, 96 h (AID 1091); details: higher = more signal, called active from +8 up or from −8 down; further: test concentration not given here
[15] = molecular target: Torsin-1A-interacting protein 2 (Homo sapiens) (UniProt Q8NFQ8); test: LULL1 binders on small-molecule microarray, primary screen, cell lysate, human LULL1 lysate, 635/667 nm fluorescence (AID 1092); details: hLULL1 lysate binding, 635 nm fluorescence, higher = more signal;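 further: probe is lysate of COS7 cells overexpressing human LULL1; score merges per-feature 667 nm fluorescence with signal-to-noise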
[16] = E. coli growth modulation, two-sided OD650, primary screen, E. coli filamentation project, strain DRC41, 24 h (AID 1093); details: OD650, 24 h, higher = more signal, called active from +8 up or from −8 down;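 further: MC1000 strain lacking acrAB efflux and sulA so SOS filamentation is blocked; test concentration not given here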
[17] = small-molecule microarray binders of probe aLefty2, primary screen, biochemical, biotinylated probe, 635/667 nm fluorescence (AID 1094); details: higher = more signal;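 further: score merges spot fluorescence near 667 nm with spot signal-to-noise ratio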
[18] = tested on: Noggin (protein binding on small-molecule microarray); test: Noggin binders on small-molecule microarray, primary screen, biochemical, 635/667 nm fluorescence (AID 1095); details: 635 nm fluorescence, higher = more signal;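 further: score merges 667 nm feature fluorescence with signal to noise over triplicate slides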
[19] = molecular target: Neurogenic locus notch homolog protein 3 (Homo sapiens) (UniProt Q9UM47); test: NOTCH3 binders on small-molecule microarray, primary screen, biochemical, 635/667 nm fluorescence (AID 1096); details: NOTCH3 binding, 635 nm fluorescence, higher = more signal
[20] = small-molecule microarray binders of probe aEGFR, primary screen, biochemical, biotinylated probe, 635/667 nm fluorescence (AID 1097); details: higher = more signal;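 further: probe is a biotinylated anti-EGFR antibody binding compounds printed on slides; score combines fluorescence near 667 nm and signal to noise of each spot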

Sequence of Pro-neuregulin-1, membrane-bound isoform (Homo sapiens) (Q02297 whole entry, looked up, the tested form may be a part, canonical isoform): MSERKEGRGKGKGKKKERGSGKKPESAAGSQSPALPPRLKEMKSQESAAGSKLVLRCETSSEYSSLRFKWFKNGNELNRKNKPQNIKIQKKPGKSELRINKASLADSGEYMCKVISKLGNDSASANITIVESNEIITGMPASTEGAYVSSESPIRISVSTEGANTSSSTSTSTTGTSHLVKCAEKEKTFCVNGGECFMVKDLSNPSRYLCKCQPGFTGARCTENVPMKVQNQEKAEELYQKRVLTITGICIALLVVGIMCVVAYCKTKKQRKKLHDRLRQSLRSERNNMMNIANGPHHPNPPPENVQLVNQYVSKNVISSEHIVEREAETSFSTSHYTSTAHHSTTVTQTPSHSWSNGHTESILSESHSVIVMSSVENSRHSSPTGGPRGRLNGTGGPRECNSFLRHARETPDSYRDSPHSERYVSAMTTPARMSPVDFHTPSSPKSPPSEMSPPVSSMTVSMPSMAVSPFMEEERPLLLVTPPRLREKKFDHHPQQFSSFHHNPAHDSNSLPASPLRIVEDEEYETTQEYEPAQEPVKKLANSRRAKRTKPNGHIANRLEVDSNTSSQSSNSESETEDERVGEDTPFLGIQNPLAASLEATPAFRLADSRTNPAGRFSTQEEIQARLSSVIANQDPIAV
Sequence of Neurogenic locus notch homolog protein 2 (Homo sapiens) (Q04721 whole entry, looked up, canonical isoform): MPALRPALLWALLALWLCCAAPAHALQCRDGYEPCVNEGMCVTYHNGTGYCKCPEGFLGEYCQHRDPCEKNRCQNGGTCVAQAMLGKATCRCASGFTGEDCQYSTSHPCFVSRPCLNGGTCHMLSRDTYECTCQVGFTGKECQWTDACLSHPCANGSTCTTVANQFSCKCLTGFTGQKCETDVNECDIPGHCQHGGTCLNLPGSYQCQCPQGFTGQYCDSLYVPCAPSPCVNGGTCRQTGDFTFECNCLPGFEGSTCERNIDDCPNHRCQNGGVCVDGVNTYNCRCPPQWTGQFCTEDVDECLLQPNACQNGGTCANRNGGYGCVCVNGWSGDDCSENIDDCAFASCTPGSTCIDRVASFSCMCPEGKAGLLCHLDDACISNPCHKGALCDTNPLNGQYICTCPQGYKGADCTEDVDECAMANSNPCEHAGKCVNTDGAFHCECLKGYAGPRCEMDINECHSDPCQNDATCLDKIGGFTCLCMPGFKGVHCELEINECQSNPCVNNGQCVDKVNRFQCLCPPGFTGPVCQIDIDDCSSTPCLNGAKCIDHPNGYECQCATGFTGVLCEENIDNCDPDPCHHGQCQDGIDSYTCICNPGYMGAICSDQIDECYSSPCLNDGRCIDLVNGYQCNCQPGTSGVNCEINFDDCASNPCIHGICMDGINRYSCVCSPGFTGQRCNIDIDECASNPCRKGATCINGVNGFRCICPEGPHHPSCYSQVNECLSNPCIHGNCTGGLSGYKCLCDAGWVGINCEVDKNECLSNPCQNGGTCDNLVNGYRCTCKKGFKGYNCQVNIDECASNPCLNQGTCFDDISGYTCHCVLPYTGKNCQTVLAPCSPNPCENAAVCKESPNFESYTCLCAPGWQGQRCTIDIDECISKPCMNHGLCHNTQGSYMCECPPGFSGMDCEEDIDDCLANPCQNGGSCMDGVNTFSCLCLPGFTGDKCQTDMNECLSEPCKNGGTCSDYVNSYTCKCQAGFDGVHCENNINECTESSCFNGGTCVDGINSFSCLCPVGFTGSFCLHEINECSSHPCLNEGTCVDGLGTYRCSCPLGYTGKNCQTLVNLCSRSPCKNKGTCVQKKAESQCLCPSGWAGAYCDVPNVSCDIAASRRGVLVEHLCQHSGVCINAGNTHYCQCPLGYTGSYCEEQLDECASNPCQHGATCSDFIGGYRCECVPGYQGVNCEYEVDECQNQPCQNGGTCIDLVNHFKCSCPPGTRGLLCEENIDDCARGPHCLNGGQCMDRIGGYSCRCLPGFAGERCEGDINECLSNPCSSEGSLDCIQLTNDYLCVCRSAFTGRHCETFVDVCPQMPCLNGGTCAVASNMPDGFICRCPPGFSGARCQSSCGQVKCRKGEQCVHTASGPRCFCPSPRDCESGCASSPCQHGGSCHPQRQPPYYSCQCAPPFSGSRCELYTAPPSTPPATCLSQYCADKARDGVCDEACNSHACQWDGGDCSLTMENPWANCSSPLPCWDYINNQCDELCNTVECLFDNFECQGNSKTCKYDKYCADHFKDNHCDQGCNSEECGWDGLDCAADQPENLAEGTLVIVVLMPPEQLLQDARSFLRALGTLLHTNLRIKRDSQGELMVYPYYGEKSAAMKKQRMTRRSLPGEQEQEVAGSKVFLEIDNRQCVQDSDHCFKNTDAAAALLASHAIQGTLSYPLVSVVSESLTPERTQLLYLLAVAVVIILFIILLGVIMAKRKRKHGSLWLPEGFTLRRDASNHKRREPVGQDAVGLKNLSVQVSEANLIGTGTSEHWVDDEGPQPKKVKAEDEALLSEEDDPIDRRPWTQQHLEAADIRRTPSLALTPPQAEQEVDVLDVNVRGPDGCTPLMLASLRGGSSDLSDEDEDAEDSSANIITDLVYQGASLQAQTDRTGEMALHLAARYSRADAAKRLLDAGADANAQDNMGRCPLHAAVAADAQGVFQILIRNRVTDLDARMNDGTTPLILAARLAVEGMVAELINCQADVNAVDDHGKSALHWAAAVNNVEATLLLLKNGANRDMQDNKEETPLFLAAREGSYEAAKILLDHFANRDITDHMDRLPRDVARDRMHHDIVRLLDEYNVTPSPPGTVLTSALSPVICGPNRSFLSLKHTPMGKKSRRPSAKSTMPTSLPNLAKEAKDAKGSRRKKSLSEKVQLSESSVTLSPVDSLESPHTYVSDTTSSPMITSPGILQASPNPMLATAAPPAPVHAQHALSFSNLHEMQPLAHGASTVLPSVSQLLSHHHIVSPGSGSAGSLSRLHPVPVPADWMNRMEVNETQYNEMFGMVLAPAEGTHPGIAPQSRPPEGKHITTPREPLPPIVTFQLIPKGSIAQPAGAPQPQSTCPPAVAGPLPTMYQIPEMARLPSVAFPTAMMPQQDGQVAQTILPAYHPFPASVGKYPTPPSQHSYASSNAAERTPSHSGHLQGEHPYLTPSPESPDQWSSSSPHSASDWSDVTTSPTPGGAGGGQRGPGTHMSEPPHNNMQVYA
Sequence of Torsin-1A-interacting protein 2 (Homo sapiens) (Q8NFQ8 whole entry, looked up): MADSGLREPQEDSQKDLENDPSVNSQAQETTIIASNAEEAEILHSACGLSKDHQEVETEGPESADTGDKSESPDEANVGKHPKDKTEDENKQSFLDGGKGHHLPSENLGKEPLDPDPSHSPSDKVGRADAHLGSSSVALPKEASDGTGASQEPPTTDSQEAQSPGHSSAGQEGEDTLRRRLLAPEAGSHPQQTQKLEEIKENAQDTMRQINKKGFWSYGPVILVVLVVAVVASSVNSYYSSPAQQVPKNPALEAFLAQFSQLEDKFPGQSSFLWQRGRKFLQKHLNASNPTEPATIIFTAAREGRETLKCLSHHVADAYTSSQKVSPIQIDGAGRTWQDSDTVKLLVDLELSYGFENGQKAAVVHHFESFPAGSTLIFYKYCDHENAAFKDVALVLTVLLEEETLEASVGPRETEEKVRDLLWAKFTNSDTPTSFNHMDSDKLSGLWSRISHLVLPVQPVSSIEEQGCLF

Compound	composite z-score [1]	composite z-score [2]	composite z-score [3]	composite z-score [4]	composite z-score [5]	composite z-score [6]	composite z-score [7]	z-score [8]	composite z-score [9]	composite z-score [10]	composite z-score [11]	z-score [12]	z-score [13]	z-score [14]	composite z-score [15]	z-score [16]	composite z-score [17]	composite z-score [18]	composite z-score [19]	composite z-score [20]
[N-]=[N+]=Nc1ccccc1C[C@]1(C(=O)NCC(O)CO)N=C(c2ccc(OCCCO)cc2)O[C@H]1c1ccccc1N=[N+]=[N-] (stereo not given in full)	0.722	0.0264	0.056	0.33	0.379	1.45	0.753	-0.516 (inactive)	0.375	-0.0994	-0.918	0.637 (inactive)	-0.824 (inactive)	0.0558 (inactive)	2.98	0.774 (inactive)	0.334	-0.609	0.203	0.383
C=CCOC(=O)[C@H]1[C@@H]2C(=O)O[C@@H](c3ccccc3)[C@@H](c3ccccc3)N2[C@@H](c2ccc(OCCOC(=O)[C@@H]3C[C@@H]4C(=O)N[C@@H](CCCC[N+](C)(C)C)C(=O)N4[C@@H]3c3ccc(O)cc3)cc2)[C@]12C(=O)Nc1ccccc12	-0.518	0.964	-0.0503	0.439	0.459	0.206	1.15	0.277 (inactive)	-0.367	-0.0618	1.55	-1.27 (inactive)	-3.66 (inactive)	-1.02 (inactive)	2.84	0.155 (inactive)	0.236	1.64	1.12	-0.0663
COCCOC(=O)N1C(=O)[C@@]2(c3cc(C#CC4=CCCCC4)ccc31)[C@H](C(=O)Nc1nc3ccccc3s1)[C@H]1C(=O)O[C@H](c3ccccc3)[C@H](c3ccccc3)N1[C@@H]2c1ccc(OCCO)cc1	-0.152	0.471	-0.0009	0.427	1.12	0.342	0.899	2.19 (inactive)	0.146	-0.0994	1.58	2.47 (inactive)	1.97 (inactive)	2.07 (inactive)	1.82	0.373 (inactive)	-0.119	1.23	1.14	-0.0238
COC(=O)[C@@]1(Cc2ccc(OC)cc2)[C@H]2c3cc(C(=O)N(C)C)n(CCN4CNCC4=O)c3C[C@H]2CN1C(=O)c1ccccc1	0.39	1.47	0.0432	-0.0075	1.27	1.51	1.3	0.124 (inactive)	0.384	0.983	-1.13	-0.693 (inactive)	0.687 (inactive)	-0.567 (inactive)	0.324	0.288 (inactive)	-0.0877	0.788	-0.325	0.107
COC(=O)[C@@]1(Cc2ccc(OC)cc2)[C@H]2c3cc(C(=O)N4CCCC4)n(Cc4ccsc4Br)c3C[C@H]2CN1C(=O)c1ccccc1	0.588	-0.594	-0.1	0.188	1.6	1.68	1.08	3.4 (inactive)	1.37	-0.367	-0.356	-0.168 (inactive)	0.0021 (inactive)	-0.887 (inactive)	2.91	-0.29 (inactive)	0.498	-0.0969	0.855	0.122
C#CCN(CC1=CCCCC1)[C@H](c1ccccc1Br)[C@@H](O)Cc1ccccc1	0.727	0.518	-0.176	-0.123	-0.978	0.251	0.928	-2.16 (inactive)	-0.967	-0.166	0.249	0.119 (inactive)	-4.79 (inactive)	-0.655 (inactive)	1.04	1.79 (inactive)	-0.0724	-0.51	-0.721	-0.356
CCCCN1CC=CC23O[C@@H]4C=CCOC(=O)[C@@H]4[C@H]2C(=O)N(CCCCCO)[C@@H]3C1=O (stereo not given in full)	0.219	-0.726	-0.187	-0.32	-0.661	0.967	1.34	-0.333 (inactive)	-0.603	-0.21	-0.0902	-0.404 (inactive)	-0.244 (inactive)	-0.279 (inactive)	3.04	1.34 (inactive)	0.0695	-0.929	-0.445	-0.268
CCCC=C(CCC)[C@@H](NC(=O)Oc1ccc(F)cc1)c1ccc(C(=O)OC)cc1	0.415	0.175	0.0883	0.48	1.52	-0.454	0.482	-3.81 (inactive)	0.794	-0.121	0.598	0.876 (inactive)	1.99 (inactive)	2.32 (inactive)	3	-0.211 (inactive)	0.212	-0.149	0.775	0.601
CCOc1cc(C(O)C2C=CC3C(=O)N(c4ccccc4)C(=O)C3N2Nc2ccccc2)ccc1O (stereo not given)	0.259	0.107	0.252	1.03	0.66	1.8	1.2	0.893 (inactive)	0.771	-0.189	0.408	0.881 (inactive)	-0.692 (inactive)	1.2 (inactive)	3.52	0.374 (inactive)	-0.0371	-0.419	0.498	0.0192
[N-]=[N+]=NCc1ccccc1[C@@H]1OC(c2ccc(OCCCO)cc2)=N[C@]1(Cc1ccccc1N=[N+]=[N-])C(=O)N1CCOCC1	0.36	0.485	0.321	0.636	1.66	1.77	1.1	-0.825 (inactive)	1.08	-0.0994	1.55	-1.29 (inactive)	-1.59 (inactive)	4.14 (inactive)	3.25	-0.667 (inactive)	0.295	1.04	1.04	0.246
COCC(=C=CC[C@H](O)c1ccccc1OCCO)C[C@H](O)c1cc(Cl)cc(Cl)c1O	-0.417	0.555	-0.129	0.999	0.421	1.43	1.14	-3.97 (inactive)	0.372	-0.0994	1.45	-24.4 (active)	-20.3 (active)	-4.61 (inactive)	2.7	-0.628 (inactive)	-0.0653	0.653	1.03	-0.0703
CN1C(=O)C2C=CC(C(O)C3CCCCC3)N(Nc3ccc([N+](=O)[O-])cc3[N+](=O)[O-])C2C1=O (stereo not given)	0.0318	0.548	0.0331	0.752	1.6	1.59	1.32	0.358 (inactive)	1.51	0.236	1.52	0.492 (inactive)	1.19 (inactive)	0.68 (inactive)	3.24	-0.632 (inactive)	0.191	0.219	1.03	0.0624
C#CCN(CC=C(C)C)[C@H](CO)c1ccccc1	-0.418	0.0737	-0.164	-0.078	0.204	-0.223	-0.187	-0.154 (inactive)	-0.0173	-0.199	0.489	-0.319 (inactive)	-4.47 (inactive)	-1.92 (inactive)	0.0196	0.333 (inactive)	-0.0518	0.223	0.109	-0.0814
C=CC[C@]1(C(=O)NCCCOC)N=C(c2ccc(OCCCO)cc2)O[C@H]1c1ccccc1N=[N+]=[N-]	0.149	-0.0693	0.119	0.751	1.39	0.94	0.989	0.665 (inactive)	1.18	-0.192	1.55	-0.707 (inactive)	-0.688 (inactive)	1.47 (inactive)	3.48	0.421 (inactive)	0.0482	0.444	0.935	-0.265
CC(=O)NCCCC[C@@H]1NC(=O)[C@@H]2C[C@H](C(=O)NCCCCCCNC(=O)CS)[C@H](c3cccc(OCCO)c3)N2C1=O	0.0659	0.311	-0.0212	0.283	0.149	0.632	1.24	0.743 (inactive)	0.414	-0.299	1.55	-0.531 (inactive)	-0.507 (inactive)	-0.0963 (inactive)	2.03	-0.329 (inactive)	0.498	0.452	0.249	-0.112
COC(=O)[C@@]1(Cc2ccc(F)cc2)[C@H]2c3cc(C(=O)N(C)C)n(Cc4ccc(S(C)(=O)=O)cc4)c3C[C@H]2CN1C(=O)c1ccccc1	0.244	0.657	0.209	0.629	1.41	1.79	1.19	0.0659 (inactive)	0.198	0.0274	-0.213	0.304 (inactive)	1.21 (inactive)	0.147 (inactive)	2.23	0.321 (inactive)	0.124	-0.139	0.49	-0.0045
C=CCOC(=O)[C@H]1[C@@H]2C(=O)O[C@@H](c3ccccc3)[C@@H](c3ccccc3)N2[C@@H](c2ccc(OCCOC(=O)[C@H]3C[C@H]4C(=O)N5CCC[C@H]5C(=O)N4[C@H]3c3ccc(O)cc3)cc2)[C@]12C(=O)Nc1ccccc12	-0.168	0.847	0.0069	0.516	1.47	1.33	1.4	1.31 (inactive)	0.0557	0.0881	1.54	1.31 (inactive)	0.998 (inactive)	3.27 (inactive)	3.03	-0.92 (inactive)	0.0292	0.744	0.938	0.127
COc1cc(OC)c(C(O)C2C=CC3C(=O)NC(=O)C3N2Nc2ccc(Cl)cc2Cl)cc1Br (stereo not given)	0.379	-0.0156	0.19	0.141	1.61	1.9	1.11	0.809 (inactive)	1.58	-0.199	0.743	-18.8 (active)	0.109 (inactive)	-0.55 (inactive)	3.34	-1.99 (inactive)	0.277	-0.48	0.541	0.0009
C=C(/C(=C/C[C@@H](OC(C)=O)c1ccc(OCCO)cc1)c1cnc2ccccc2c1)C(C)C	-0.0854	0.769	-0.073	0.164	0.205	0.213	0.946	-1.06 (inactive)	0.142	-0.0645	1.26	-0.0424 (inactive)	-1.56 (inactive)	-0.234 (inactive)	1.06	0.762 (inactive)	-0.197	0.655	0.676	-0.146
